Experimental data: ChEMBL document CHEMBL2218924, “A broad activity screen in support of a chemogenomic map for kinase signalling research and drug discovery” (Biochem J, 2013)

Columns and labels:
[1] = target: T1, Testis-specific serine/threonine-protein kinase 1 (Homo sapiens) (UniProt Q9BXA7); conditions: at 1 µM
T1 sequence (whole entry): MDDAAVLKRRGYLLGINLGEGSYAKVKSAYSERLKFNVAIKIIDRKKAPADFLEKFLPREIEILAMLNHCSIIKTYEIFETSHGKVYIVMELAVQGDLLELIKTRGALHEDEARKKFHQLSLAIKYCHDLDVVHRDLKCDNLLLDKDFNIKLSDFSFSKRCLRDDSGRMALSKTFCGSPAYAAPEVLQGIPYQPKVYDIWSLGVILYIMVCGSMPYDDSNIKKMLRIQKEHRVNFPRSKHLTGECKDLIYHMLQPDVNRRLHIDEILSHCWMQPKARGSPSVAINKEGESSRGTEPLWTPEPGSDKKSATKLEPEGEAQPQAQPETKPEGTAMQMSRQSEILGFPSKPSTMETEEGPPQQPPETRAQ

[2] = target: T1, Testis-specific serine/threonine-protein kinase 1 (Homo sapiens); conditions: at 10 µM
[3] = target: T2, Testis-specific serine/threonine-protein kinase 2 (Homo sapiens) (UniProt Q96PF2); conditions: at 10 µM
T2 sequence (whole entry): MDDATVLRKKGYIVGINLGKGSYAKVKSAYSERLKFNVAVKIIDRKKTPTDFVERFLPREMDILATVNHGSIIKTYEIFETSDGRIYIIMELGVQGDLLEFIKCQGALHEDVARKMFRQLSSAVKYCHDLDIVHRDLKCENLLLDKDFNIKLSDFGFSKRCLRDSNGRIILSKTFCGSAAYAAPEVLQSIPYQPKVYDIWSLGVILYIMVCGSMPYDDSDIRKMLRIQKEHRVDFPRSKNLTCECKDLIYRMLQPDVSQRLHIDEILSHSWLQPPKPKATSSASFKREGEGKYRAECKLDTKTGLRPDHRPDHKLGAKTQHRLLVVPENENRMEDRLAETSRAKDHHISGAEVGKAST

[4] = target: T3, Tyrosine-protein kinase Tec (Homo sapiens) (UniProt P42680); conditions: at 1 µM
T3 sequence (whole entry): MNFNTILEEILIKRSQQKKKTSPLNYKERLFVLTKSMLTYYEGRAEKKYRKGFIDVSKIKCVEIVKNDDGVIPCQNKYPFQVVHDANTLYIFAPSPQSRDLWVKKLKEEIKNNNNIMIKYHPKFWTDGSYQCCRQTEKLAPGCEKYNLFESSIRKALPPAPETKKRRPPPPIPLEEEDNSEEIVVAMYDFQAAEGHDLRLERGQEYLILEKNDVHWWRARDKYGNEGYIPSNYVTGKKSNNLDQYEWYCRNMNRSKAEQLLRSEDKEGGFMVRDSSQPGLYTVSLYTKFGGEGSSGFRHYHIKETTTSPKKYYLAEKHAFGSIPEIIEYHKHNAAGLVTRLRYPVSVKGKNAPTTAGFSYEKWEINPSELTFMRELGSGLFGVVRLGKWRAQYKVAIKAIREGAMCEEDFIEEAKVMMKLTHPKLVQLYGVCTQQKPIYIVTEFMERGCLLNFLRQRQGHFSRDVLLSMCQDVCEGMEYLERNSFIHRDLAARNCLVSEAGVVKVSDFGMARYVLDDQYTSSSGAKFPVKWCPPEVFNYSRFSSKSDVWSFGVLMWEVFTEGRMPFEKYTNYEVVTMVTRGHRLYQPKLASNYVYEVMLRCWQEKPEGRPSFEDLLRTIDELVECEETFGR

[5] = target: T3, Tyrosine-protein kinase Tec (Homo sapiens); conditions: at 10 µM
[6] = target: Angiopoietin-1 receptor (Homo sapiens) (UniProt Q02763); conditions: at 1 µM
Chain of Angiopoietin-1 receptor (Homo sapiens) (Q02763 whole entry): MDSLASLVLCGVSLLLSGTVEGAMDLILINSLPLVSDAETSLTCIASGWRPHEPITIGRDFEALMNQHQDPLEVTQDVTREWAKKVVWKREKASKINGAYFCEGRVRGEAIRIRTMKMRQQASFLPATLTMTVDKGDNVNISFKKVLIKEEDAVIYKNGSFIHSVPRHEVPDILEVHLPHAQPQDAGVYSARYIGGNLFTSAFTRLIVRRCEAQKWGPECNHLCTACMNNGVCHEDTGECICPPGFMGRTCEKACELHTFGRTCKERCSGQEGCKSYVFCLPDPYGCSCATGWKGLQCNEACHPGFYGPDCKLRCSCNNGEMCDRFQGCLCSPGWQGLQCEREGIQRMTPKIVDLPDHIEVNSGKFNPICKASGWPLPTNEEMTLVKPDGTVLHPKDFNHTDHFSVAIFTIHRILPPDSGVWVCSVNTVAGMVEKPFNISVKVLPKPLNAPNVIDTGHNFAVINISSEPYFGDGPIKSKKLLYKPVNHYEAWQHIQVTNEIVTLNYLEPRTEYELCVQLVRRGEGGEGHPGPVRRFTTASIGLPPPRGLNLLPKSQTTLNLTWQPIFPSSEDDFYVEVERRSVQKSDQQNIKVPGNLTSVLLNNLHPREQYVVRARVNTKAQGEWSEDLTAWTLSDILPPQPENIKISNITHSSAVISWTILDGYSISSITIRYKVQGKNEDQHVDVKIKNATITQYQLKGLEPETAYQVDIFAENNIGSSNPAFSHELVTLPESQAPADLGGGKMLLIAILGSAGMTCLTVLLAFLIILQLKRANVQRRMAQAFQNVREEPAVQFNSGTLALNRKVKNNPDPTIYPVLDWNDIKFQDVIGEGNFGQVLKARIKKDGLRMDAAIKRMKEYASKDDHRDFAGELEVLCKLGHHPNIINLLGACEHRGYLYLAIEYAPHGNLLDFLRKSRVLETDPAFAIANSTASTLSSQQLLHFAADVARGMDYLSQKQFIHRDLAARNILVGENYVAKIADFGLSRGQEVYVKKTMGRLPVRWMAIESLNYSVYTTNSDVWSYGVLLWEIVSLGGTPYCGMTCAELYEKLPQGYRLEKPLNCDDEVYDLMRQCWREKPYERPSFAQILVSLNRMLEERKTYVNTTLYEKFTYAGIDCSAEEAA

[7] = target: Angiopoietin-1 receptor (Homo sapiens) (UniProt Q02763); conditions: at 10 µM
[8] = target: BDNF/NT-3 growth factors receptor (Homo sapiens) (UniProt Q16620); conditions: at 1 µM
Chain of BDNF/NT-3 growth factors receptor (Homo sapiens) (Q16620 32-822 limits assumed): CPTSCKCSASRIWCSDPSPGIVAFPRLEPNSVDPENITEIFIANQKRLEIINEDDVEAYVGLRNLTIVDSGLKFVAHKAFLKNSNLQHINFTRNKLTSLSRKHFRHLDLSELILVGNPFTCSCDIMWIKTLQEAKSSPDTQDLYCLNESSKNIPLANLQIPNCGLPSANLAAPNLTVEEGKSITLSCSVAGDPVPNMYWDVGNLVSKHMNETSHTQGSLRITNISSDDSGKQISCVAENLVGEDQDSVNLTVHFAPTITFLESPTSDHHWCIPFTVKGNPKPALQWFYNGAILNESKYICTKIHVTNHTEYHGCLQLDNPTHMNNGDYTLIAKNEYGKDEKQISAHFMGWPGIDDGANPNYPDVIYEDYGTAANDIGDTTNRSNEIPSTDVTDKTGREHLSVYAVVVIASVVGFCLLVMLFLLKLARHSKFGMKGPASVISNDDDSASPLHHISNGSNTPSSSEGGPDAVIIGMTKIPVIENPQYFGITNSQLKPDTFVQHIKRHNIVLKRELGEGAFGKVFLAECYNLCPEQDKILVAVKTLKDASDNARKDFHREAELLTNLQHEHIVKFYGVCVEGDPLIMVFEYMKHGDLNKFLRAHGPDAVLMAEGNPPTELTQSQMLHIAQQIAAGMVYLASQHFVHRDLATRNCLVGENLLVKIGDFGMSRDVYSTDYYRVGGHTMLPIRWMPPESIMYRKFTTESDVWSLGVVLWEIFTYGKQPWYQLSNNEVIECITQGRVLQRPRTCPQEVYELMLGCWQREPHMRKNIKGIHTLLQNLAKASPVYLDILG

[9] = target: BDNF/NT-3 growth factors receptor (Homo sapiens) (UniProt Q16620); conditions: at 10 µM
[10] = target: T4, Tyrosine-protein kinase TXK (Homo sapiens) (UniProt P42681); conditions: at 1 µM
T4 sequence (whole entry): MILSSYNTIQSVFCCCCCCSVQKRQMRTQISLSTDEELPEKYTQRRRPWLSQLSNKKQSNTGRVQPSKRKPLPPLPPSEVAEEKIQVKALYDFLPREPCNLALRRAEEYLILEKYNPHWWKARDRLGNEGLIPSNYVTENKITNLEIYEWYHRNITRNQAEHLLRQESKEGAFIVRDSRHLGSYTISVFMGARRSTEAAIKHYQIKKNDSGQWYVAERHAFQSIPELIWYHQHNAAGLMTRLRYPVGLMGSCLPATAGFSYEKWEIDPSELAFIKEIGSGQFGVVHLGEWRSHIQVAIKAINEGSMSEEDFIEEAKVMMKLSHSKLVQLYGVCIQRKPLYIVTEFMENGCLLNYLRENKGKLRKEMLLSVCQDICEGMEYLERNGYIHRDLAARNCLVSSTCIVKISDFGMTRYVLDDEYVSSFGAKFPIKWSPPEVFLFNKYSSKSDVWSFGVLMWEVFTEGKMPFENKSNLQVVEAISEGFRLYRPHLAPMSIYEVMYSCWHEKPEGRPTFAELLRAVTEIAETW

[11] = target: T4, Tyrosine-protein kinase TXK (Homo sapiens); conditions: at 10 µM
[12] = target: T5, Serine/threonine-protein kinase ULK2 (Homo sapiens) (UniProt Q8IYT8); conditions: at 1 µM
T5 sequence (whole entry): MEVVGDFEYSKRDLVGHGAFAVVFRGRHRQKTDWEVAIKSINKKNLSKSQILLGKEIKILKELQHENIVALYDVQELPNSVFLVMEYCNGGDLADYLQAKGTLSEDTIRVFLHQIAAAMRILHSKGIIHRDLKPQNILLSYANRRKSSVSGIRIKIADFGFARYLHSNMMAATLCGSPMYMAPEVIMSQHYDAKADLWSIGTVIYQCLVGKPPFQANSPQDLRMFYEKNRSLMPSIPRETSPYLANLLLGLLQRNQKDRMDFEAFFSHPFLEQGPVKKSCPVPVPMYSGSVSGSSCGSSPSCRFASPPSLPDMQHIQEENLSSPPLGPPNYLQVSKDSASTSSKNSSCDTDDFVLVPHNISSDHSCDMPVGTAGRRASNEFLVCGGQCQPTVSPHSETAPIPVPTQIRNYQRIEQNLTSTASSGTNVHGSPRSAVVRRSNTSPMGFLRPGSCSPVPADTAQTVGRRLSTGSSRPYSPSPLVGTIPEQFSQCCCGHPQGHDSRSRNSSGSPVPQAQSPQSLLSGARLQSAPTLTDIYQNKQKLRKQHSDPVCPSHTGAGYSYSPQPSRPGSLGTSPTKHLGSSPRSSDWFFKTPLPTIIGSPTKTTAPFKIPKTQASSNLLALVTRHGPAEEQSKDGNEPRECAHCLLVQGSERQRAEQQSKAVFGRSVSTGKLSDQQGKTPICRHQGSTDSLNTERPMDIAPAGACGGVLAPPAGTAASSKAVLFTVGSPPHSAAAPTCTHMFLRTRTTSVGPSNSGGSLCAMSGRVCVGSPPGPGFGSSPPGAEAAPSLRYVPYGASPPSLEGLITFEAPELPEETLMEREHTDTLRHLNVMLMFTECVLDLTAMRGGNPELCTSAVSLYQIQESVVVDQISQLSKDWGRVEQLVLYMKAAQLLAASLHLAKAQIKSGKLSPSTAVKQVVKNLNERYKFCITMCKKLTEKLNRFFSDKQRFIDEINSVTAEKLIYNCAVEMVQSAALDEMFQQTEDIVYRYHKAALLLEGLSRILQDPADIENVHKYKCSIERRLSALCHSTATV

[13] = target: T5, Serine/threonine-protein kinase ULK2 (Homo sapiens); conditions: at 10 µM
[14] = target: T6, Serine/threonine-protein kinase ULK3 (Homo sapiens) (UniProt Q6PHR2); conditions: at 1 µM
T6 sequence (whole entry): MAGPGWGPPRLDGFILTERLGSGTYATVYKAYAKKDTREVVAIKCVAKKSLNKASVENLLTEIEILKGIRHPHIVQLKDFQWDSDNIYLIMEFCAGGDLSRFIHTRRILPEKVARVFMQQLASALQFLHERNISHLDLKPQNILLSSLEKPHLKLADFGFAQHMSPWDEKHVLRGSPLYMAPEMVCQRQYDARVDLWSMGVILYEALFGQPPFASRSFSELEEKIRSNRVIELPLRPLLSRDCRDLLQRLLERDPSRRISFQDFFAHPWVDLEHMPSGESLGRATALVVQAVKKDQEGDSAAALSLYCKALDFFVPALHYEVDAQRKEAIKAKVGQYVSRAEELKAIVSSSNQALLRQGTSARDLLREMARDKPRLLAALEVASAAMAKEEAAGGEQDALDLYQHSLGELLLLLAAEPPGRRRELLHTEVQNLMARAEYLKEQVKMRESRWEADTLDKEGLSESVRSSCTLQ

[15] = target: T6, Serine/threonine-protein kinase ULK3 (Homo sapiens); conditions: at 10 µM
[16] = target: Serine/threonine-protein kinase VRK2 (Homo sapiens) (UniProt Q86Y07); conditions: at 1 µM
Chain of Serine/threonine-protein kinase VRK2 (Homo sapiens) (Q86Y07 whole entry): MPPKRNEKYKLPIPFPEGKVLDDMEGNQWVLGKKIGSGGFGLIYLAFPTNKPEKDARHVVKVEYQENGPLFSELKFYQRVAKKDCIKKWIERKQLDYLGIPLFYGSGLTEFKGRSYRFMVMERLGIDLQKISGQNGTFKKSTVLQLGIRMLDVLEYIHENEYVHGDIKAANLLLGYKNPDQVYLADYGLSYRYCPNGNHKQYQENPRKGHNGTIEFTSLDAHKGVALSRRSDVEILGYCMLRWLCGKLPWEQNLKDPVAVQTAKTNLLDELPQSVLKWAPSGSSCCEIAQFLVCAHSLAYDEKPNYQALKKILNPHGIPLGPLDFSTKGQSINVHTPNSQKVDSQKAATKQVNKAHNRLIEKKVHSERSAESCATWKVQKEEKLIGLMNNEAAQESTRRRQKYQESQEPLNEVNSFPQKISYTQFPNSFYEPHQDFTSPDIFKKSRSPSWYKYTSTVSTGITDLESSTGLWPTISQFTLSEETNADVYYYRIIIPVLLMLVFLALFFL

[17] = target: Serine/threonine-protein kinase VRK2 (Homo sapiens) (UniProt Q86Y07); conditions: at 10 µM
[18] = target: High affinity nerve growth factor receptor (Homo sapiens) (UniProt P04629); conditions: at 1 µM
Chain of High affinity nerve growth factor receptor (Homo sapiens) (P04629 33-796 limits assumed): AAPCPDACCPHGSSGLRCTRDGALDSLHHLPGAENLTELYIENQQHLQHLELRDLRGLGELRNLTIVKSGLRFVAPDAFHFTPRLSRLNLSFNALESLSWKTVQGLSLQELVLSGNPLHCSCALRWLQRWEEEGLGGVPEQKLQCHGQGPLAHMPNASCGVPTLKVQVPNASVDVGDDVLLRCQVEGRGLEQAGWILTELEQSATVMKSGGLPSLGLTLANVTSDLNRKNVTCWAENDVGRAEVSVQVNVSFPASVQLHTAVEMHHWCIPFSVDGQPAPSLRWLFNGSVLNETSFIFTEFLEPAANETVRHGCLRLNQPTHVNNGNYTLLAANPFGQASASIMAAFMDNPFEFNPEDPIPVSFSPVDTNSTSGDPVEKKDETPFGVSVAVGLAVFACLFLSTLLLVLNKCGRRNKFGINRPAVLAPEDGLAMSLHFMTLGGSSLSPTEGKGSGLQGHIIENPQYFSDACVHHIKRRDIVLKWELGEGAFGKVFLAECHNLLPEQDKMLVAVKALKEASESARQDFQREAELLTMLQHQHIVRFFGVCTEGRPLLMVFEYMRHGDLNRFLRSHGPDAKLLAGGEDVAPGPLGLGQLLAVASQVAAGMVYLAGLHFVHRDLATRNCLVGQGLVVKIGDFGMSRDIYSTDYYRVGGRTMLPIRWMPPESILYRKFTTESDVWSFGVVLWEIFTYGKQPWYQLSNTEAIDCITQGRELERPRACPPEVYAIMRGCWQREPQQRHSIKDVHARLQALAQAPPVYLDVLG

[19] = target: High affinity nerve growth factor receptor (Homo sapiens) (UniProt P04629); conditions: at 10 µM
[20] = target: Serine/threonine-protein kinase WNK2 (Homo sapiens) (UniProt Q9Y3S1); conditions: at 1 µM;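 further: residual WNK2 kinase activity expressed as percent of uninhibited control, assayed in MOPS buffer at pH 7.0 containing EDTA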

Structure (SMILES) | residual activity [1] [%] | residual activity [2] [%] | residual activity [3] [%] | residual activity [4] [%] | residual activity [5] [%] | residual activity [6] [%] | residual activity [7] [%] | residual activity [8] [%] | residual activity [9] [%] | residual activity [10] [%] | residual activity [11] [%] | residual activity [12] [%] | residual activity [13] [%] | residual activity [14] [%] | residual activity [15] [%] | residual activity [16] | residual activity [17] [%] | residual activity [18] [%] | residual activity [19] [%] | residual activity [20]
O=C(O)/C=C/c1cc(Br)c(Br)c(Br)c1Br | 81 | 99 | 102 | 94 | 96 | 99 | 89 | 109 | 83 | 94 | 95 | 109 | 107 | 98 | 93 | 109% (inactive) | 105 |  |  | 
CC(C)N(CCC(=O)c1ccc2ccccc2c1)Cc1ccccc1 | 81 | 78 |  |  | 73 |  |  |  |  |  | 42 |  |  |  | 86 | 100% (inactive) | 86 |  |  | 
CN(C)S(=O)(=O)c1ccc2c(c1)/C(=C/c1cc3c([nH]1)CCCC3)C(=O)N2 | 91 | 73 |  | 86 | 80 | 45 | 51 | 4 | 1 | 92 | 90 | 38 | 13 | 11 | 6 |  | 91 | -2 | -1 | 94% (inactive)
COc1cc2c(cc1OC)-c1n[nH]c(Nc3cccc(F)c3)c1C2 | 77 | 68 |  | 63 | 18 |  | 74 | 56 | 31 | 64 | 20 |  |  | 98 | 72 |  |  | 69 | 6 | 78% (inactive)
NC(=O)Nc1sc(-c2ccc(F)cc2)cc1C(N)=O | 62 | 27 | 54 |  |  | 82 | 21 | 27 | 2 |  |  | 86 | 36 | 69 | 24 | 95% (inactive) | 52 |  |  | 
COc1cc2nccc(Oc3ccc(NC(=S)NC(=O)c4ccccc4C)cc3)c2cc1OC | 93 | 76 | 81 | 79 | 36 | 33 | 13 | 54 | 25 | 88 | 37 | 101 | 93 | 99 | 76 | 93% (inactive) | 90 | 44 | -1 | 76% (inactive)
O=C1NC(=O)C(c2cn(CCCO)c3ncccc23)=C1c1cnccn1 | 97 | 84 | 59 | 91 | 73 | 95 | 94 | 87 | 90 | 82 | 86 |  |  | 93 | 92 |  |  | 80 | 64 | 
CCCC(=O)Oc1ccc2[nH]c(C(=O)c3cc4ccccc4[nH]3)cc2c1 | 93 | 82 | 96 | 85 | 94 | 78 | 49 |  | 13 | 102 | 82 | 103 | 97 | 105 | 85 | 105% (inactive) | 84 | 87 | 87 | 
CC(C)(C)n1nc(Cc2cccc3ccccc23)c2c(N)ncnc21 | 96 | 90 |  | 53 | 10 | 71 | 28 | 45 | 24 | 43 | 7 | 106 | 95 | 109 | 90 | 92% (inactive) | 68 | 80 | 17 | 98% (inactive)
CCCCc1c(-c2ccc(OC)cc2)[nH]c2nccnc12 | 63 | 81 |  | 51 | 11 | 105 | 82 | 70 | 76 | 53 | 55 |  |  | 68 | 69 | 105% (inactive) | 100 | 61 | 57 | 105% (inactive)
CCOC(=O)c1c(C)[nH]c(/C=C2\C(=O)Nc3ccccc32)c1C | 93 | 83 | 97 | 88 | 92 |  |  | 73 | 45 | 97 | 91 |  |  | 76 | 70 |  |  | 13 | 32 | 
c1ccc(-c2cnc(Nc3ccc(OCCN4CCCC4)cc3)s2)cc1 | 100 | 78 | 74 |  |  | 114 | 60 | 45 | 3 |  | 60 | 59 | 16 |  |  |  |  | 24 | 3 | 123% (inactive)
